The results in this text go back to PubChem BioAssay (NCI).

A short description of assay [1]: NCI Yeast Anticancer Drug Screen. Data for the rad50 strain (AID 155).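 Further: 0% = growth of vehicle-only cultures of the same strain.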 Conditions: S. cerevisiae rad50 strain growth inhibition; at 50.0 µM; active compounds read high. In short, it runs like this: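 DNA repair mutant yeast, compound exposure, growth read-out; inhibition is taken relative to vehicle.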
The nature of assay [2]: NCI Yeast Anticancer Drug Screen. Data for the mec2-1 strain (AID 157). To be noted: S. cerevisiae mec2-1 strain, at 50.0 µM, active compounds read high. The method, boiled down:
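Readout is yeast growth inhibition, normalised to vehicle-treated controls, in the mec2-1 strain exposed to compound.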

Assay [3] is described as follows: NCI Yeast Anticancer Drug Screen. Data for the sgs1 mgt1 strain (AID 161).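 Further: 0% = growth of cultures given vehicle only.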 To be noted: S. cerevisiae sgs1 mgt1 strain, at 50.0 µM, active compounds read high. In short, it runs like this:
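Yeast cells carrying a defined DNA-repair defect were exposed to test compounds. Growth inhibition was measured relative to vehicle-treated controls.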

The nature of assay [4]: NCI Yeast Anticancer Drug Screen. Data for the cln2 rad14 strain (AID 165).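 Further: 0% = growth equal to vehicle treated cultures.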 Conditions: S. cerevisiae cln2 rad14 strain, at 50.0 µM, active compounds read high. The method, boiled down:
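Relative to vehicle controls, growth inhibition of compound-treated cln2 rad14 yeast was recorded.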

Assay [5] can be described thus: NCI Yeast Anticancer Drug Screen. Data for the bub3 strain (AID 167). Conditions: S. cerevisiae bub3 mutant strain, at 50.0 µM, active compounds read high. The method, boiled down: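 In this screen, a yeast mutant lacking normal mitotic checkpoint function is challenged with compound. Relative growth versus vehicle gives the inhibition value.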
Assay [6] can be described thus: NCI Yeast Anticancer Drug Screen. Data for the mlh1 rad18 strain (AID 175). Conditions: S. cerevisiae mlh1 rad18 strain growth inhibition; at 50.0 µM; active compounds read high. In short, it runs like this:
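Test agents were incubated with a yeast strain of defined genotype (DNA damage repair defect). Inhibition of growth was derived by comparison with vehicle-exposed cultures.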

The structures appear in SMILES notation. This is part of a sample that, as a whole, favours compounds with a hit. Of some 79,000 tested, about 15% had one in any assay. Values without a mark were called inactive. The source made the active and inactive calls. No stated cut-off is given here; in the data, active means growth inhibition above about 70%; inactive means the rest.

For the compound `c1ccc(CCN2CCCCC2)cc1`, the growth inhibition in assay [1] was 23.2%; in assay [2], -4.6%; in assay [3], 10.4%; in assay [4], -2.45%; in assay [5], -14.5%; in assay [6], 33.9%.
For the compound `C[N+]1(C)CCCC1c1cccnc1` (stereo unspecified), the growth inhibition is 42.8% in assay [1]; 7.35% in assay [2]; -2.45% in assay [3]; -15.2% in assay [4]; 14.4% in assay [5]; 29.9% in assay [6].
In the case of `Cc1ccc(S(=O)(=O)OCCN2CC2)cc1`, the growth inhibition in assay [1] is -12%; in assay [2], -12.2%; in assay [3] it was -13.6%; in assay [4], -23.2%; in assay [5], -17.4%; in assay [6], -12.7%.
For `CCNC1CCCCC1`, the growth inhibition in assay [1] was 26.3%; in assay [2], -5.45%; in assay [3], -14.2%; in assay [4], 29.1%; in assay [5], -19.1%; in assay [6], 20.1%.
Take `O=NNc1cncc(NN=O)n1`: the growth inhibition in assay [1] was -37.9%; in assay [2], 1.1%; in assay [3], -2.8%; in assay [4], -14.9%; in assay [5], -4.95%; in assay [6], 3.75%.
On to `CC1OC(OC2C(O)CC(OC3C(O)CC(OC4CCC5(C)C(CCC6C5CCC5(C)C(C7=CC(=O)OC7)C(O)CC65O)C4)OC3C)OC2C)CC(O)C1O` (stereo unspecified), for which the growth inhibition was -12.8% in assay [1]; 10.6% in assay [2]; -19.1% in assay [3]; -13.1% in assay [4]; -5.45% in assay [5]; 27.6% in assay [6].
Take `CCCCCCN(CCCCCC)C1C=CCCC1` (stereo unspecified): the growth inhibition is -5.4% in assay [1]; -11.2% in assay [2]; 0.25% in assay [3]; -32.6% in assay [4]; -2.2% in assay [5]; -4.15% in assay [6].
`Cc1cccnc1NN=O`: the growth inhibition was -8.25% in assay [1]; -23.9% in assay [2]; -23.8% in assay [3]; 10% in assay [4]; -20.2% in assay [5]; 13.6% in assay [6].
Take `Oc1ccccc1C=NC1CCCCC1N=Cc1ccccc1O.[Ni]` (stereo unspecified): the growth inhibition in assay [1] was 18.7%; in assay [2], 4.05%; in assay [3] it was 7.9%; in assay [4] it was -8.6%; in assay [5], -0.55%; in assay [6], -10.4%.
For `O=C(NC(Cl)=C(Cl)Cl)P(=O)(c1ccccc1)c1ccccc1`, the growth inhibition in assay [1] was -16.6%; in assay [2] it was -28.3%; in assay [3], 10.8%; in assay [4], 17.2%; in assay [5], -5.4%; in assay [6], 3%.
Turning to `Cc1cc(Cl)ccc1O`, the growth inhibition in assay [1] was -1.2%; in assay [2], -14.8%; in assay [3] it was -0.3%; in assay [4], 0.5%; in assay [5], -3.1%; in assay [6], -1.7%.
As to `CCCCCC(=O)C[n+]1ccccc1` (tested in a mixture with another compound), the growth inhibition is -11.7% in assay [1]; -1.4% in assay [2]; -20% in assay [3]; -36% in assay [4]; 24.4% in assay [5]; -9.15% in assay [6].
`CP(C)(=S)P(C)(C)=S`: the growth inhibition in assay [1] was 10.8%; in assay [2], 6.05%; in assay [3], 14.6%; in assay [4] it was -9.1%; in assay [5] it was 3.05%; in assay [6], -18.5%.
With `CN(C)[C@@H]1C(=O)C(C(N)=O)=C(O)[C@]2(O)C(=O)C3C(=O)c4c(O)ccc(Cl)c4[C@](C)(O)[C@H]3C[C@@H]12` (stereo partly specified), the growth inhibition was -6.15% in assay [1]; 7.5% in assay [2]; 22.8% in assay [3]; -2.35% in assay [4]; 3.15% in assay [5]; -2.9% in assay [6].
On to `CC(C)c1cccc(C(C)C)c1NC(=O)/C(CC(=O)CC(c1ccccc1)c1c(O)c2ccccc2oc1=O)=N/O` (stereo unspecified), for which the growth inhibition in assay [1] was -45.5%; in assay [2] it was 4.85%; in assay [3], 19.1%; in assay [4] it was -32.1%; in assay [5] it was -15.8%; in assay [6], 18.3%.
`O=NNc1cc(=O)[nH]c(=O)[nH]1`: the growth inhibition in assay [1] is 5.4%; in assay [2], -4.5%; in assay [3], -3.85%; in assay [4], -39.2%; in assay [5], -7.6%; in assay [6], -6.5%.
Turning to `CC(C)=CCC/C(C)=N\N=C(N)N`, the growth inhibition in assay [1] is 5.35%; in assay [2], -8.65%; in assay [3], -13.2%; in assay [4], -20.5%; in assay [5], -2.8%; in assay [6], -15.6%.
For `CC1(C)CCC[N+]1(C)CCC(C(N)=O)(c1ccccc1)c1ccccc1` (stereo unspecified), the growth inhibition in assay [1] was 12.7%; in assay [2], 5.3%; in assay [3], 6.6%; in assay [4], 4.45%; in assay [5] it was 8.8%; in assay [6], 3.35%.
For `CCNCCc1ccc(N)cc1`, the growth inhibition is 5.05% in assay [1]; -2.95% in assay [2]; 0.8% in assay [3]; -6.75% in assay [4]; 1.85% in assay [5]; -2.65% in assay [6].
`COc1cccc(N2CCNCC2)c1`: the growth inhibition in assay [1] was -5.2%; in assay [2], -12.6%; in assay [3], 12.4%; in assay [4], 4.2%; in assay [5] it was -6.6%; in assay [6] it was 25.1%.
With `CCCCCCCCCCCCN(C)C`, the growth inhibition in assay [1] is 45.4%; in assay [2], 28.7%; in assay [3], 35.9%; in assay [4], -6.2%; in assay [5], 29.1%; in assay [6], 37.9%.
With `CSC(=S)N(C)c1nc(=[N+](C)C)ss1`, the growth inhibition in assay [1] is -12.8%; in assay [2], -1.2%; in assay [3], -9.8%; in assay [4], -32.4%; in assay [5], -2.25%; in assay [6], 27.3%.
`[O-][n+]1c2ccccc2nc2ccccc21`: the growth inhibition in assay [1] is 62.1%; in assay [2], 34%; in assay [3], 26.9%; in assay [4], -9.55%; in assay [5], 41.2%; in assay [6], 55.7%.
For the compound `COc1cc2c(c(OC)c1O)-c1ccc(OC)c(=O)cc1[C@@H](NC(=O)C(F)(F)F)CC2`, the growth inhibition was 14.5% in assay [1]; 28.3% in assay [2]; -3.25% in assay [3]; 15.7% in assay [4]; 7.9% in assay [5]; 11.3% in assay [6].
Regarding `CCCCC1(CCSC(=S)OCC)C(=O)NC(=O)NC1=O`, the growth inhibition in assay [1] was 12.6%; in assay [2] it was -12.1%; in assay [3] it was 1.55%; in assay [4], -36.4%; in assay [5], -2.7%; in assay [6], -11.8%.
In the case of `CCCN(CCC)CCc1ccc(OC2=CCN(C)CC2)cc1`, the growth inhibition in assay [1] is -22.6%; in assay [2], -22.1%; in assay [3], 8.85%; in assay [4] it was 16.6%; in assay [5], -15.8%; in assay [6], -55%.
With `O=C(NC1CC1)C(Cl)Cl`, the growth inhibition in assay [1] is -0.15%; in assay [2], -25.1%; in assay [3] it was 5.85%; in assay [4], 11%; in assay [5], -16.4%; in assay [6], -1.15%.
As to `Cc1cc(C)c(CCl)cc1CCl`, the growth inhibition is 16.2% in assay [1]; -5.75% in assay [2]; 26.4% in assay [3]; -7% in assay [4]; -7.15% in assay [5]; 27.8% in assay [6].
Regarding `N#CCc1ccc(O)cc1`, the growth inhibition was 1.25% in assay [1]; 6.75% in assay [2]; -20.8% in assay [3]; -5.1% in assay [4]; -4.7% in assay [5]; 14% in assay [6].
For the compound `CCC1CN(CC(=O)c2ccc(Br)cc2)CCO1` (stereo unspecified), the growth inhibition in assay [1] is 5.4%; in assay [2], 3.35%; in assay [3], 39.9%; in assay [4], 20.6%; in assay [5], 48.6%; in assay [6], 25%.
`Cc1ccc([P+](=O)O)cc1Cl`: the growth inhibition in assay [1] was -12.1%; in assay [2] it was -3.75%; in assay [3] it was -8.55%; in assay [4], -9.25%; in assay [5], 1.65%; in assay [6], -3%.
`Cc1cc(NC(=O)CCc2ccc(N)cc2)ccc1S(=O)(=O)F`: the growth inhibition was 89.5% (active) in assay [1]; 94.9% (active) in assay [2]; 96.5% (active) in assay [3]; 81.8% (active) in assay [4]; 95% (active) in assay [5]; 95.2% (active) in assay [6].
In the case of `O=C1N=NC(Cl)c2ccccc21` (stereo unspecified), the growth inhibition in assay [1] was -20.6%; in assay [2], -13.5%; in assay [3] it was -19.1%; in assay [4], 2.65%; in assay [5], -17.9%; in assay [6], -10.8%.
Consider `Nc1ccc(CCC(=O)Nc2ccc(S(=O)(=O)F)cc2)c(Cl)c1`, for which the growth inhibition was 82.9% (active) in assay [1]; 84% (active) in assay [2]; 85.3% (active) in assay [3]; 92% (active) in assay [4]; 92% (active) in assay [5]; 96.5% (active) in assay [6].
As for `O=C1CN=C(c2ccccc2)c2cc(Cl)ccc2N1`, the growth inhibition in assay [1] was -4.7%; in assay [2], 11.9%; in assay [3], 3.35%; in assay [4], 16.1%; in assay [5] it was 8.55%; in assay [6] it was 32.2%.
In the case of `COc1ccc(CCN2CCOCC2)cc1`, the growth inhibition was 31.9% in assay [1]; 2.15% in assay [2]; 47.8% in assay [3]; 9.25% in assay [4]; 34% in assay [5]; 34.2% in assay [6].
For the compound `O=C(c1cc(N(CCCl)CCCl)c([N+](=O)[O-])cc1[N+](=O)[O-])N1CCOCC1`, the growth inhibition is -1.6% in assay [1]; -3.55% in assay [2]; 13.2% in assay [3]; 3.55% in assay [4]; 19.3% in assay [5]; -3.75% in assay [6].
As to `CS(=O)(=O)NC(=O)CBr`, the growth inhibition in assay [1] was -26.1%; in assay [2], -23.6%; in assay [3], -12.8%; in assay [4] it was 14.6%; in assay [5], -29.4%; in assay [6], -21.1%.
With `Oc1ccccc1C=NCCN=Cc1ccccc1O.[Zn+2]`, the growth inhibition was -29.2% in assay [1]; -2.2% in assay [2]; -25.1% in assay [3]; -53.8% in assay [4]; -7.8% in assay [5]; -17.9% in assay [6].
Turning to `O[C@H]1[C@H](O)[C@@H](O)CN2CC[C@H](O)[C@H]12`, the growth inhibition was -25.9% in assay [1]; -24.1% in assay [2]; -18.1% in assay [3]; -4.1% in assay [4]; -9.05% in assay [5]; -24.6% in assay [6].
For `CC(=O)Nc1ccc([N+](=O)[O-])c(C(F)(F)F)c1`, the growth inhibition in assay [1] was -4.2%; in assay [2], -6.4%; in assay [3], 9.05%; in assay [4] it was 13.1%; in assay [5] it was -3.9%; in assay [6], 6.05%.
